system: Caenorhabditis elegans L1 (N2); test: survival and reproduction score of C. elegans L1 (0: 0-10 living worms, 1: 11-20, 2: 21-50, 3: >50, 4: overgrown) (score 0-4); higher = more worms, less nematicidal, active = 1 or less; extreme values may be limits of the assay; settings: 60 µM; 6 days; temperature: 20 °C
Summary of the method: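 Compound was pinned to a final 60 µM (0.6% v/v DMSO) into 96-well wells, each holding about 20 synchronized C. elegans N2 L1s and E. coli HB101 in liquid NGM. After 6 days of shaking at 200 rpm and 20 °C in sealed plates, the worms in each well were examined. The ordinal readout of survival and reproduction, based on living worms per well, was assessed under a dissection microscope. On this scale 0 meant 0–10 worms and 4 meant overgrown, starved wells, and two biological replicates were averaged.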

Question: `Clc1ccc(OCc2nc(-c3cccnc3)no2)c(Cl)c1` was tested. Which “survival and reproduction score” value did it give?
Answer: Its value is 4 (inactive).

Question: With `Cc1cccc(-c2noc(COc3ccccc3Cl)n2)c1` as the molecule, how does the “survival and reproduction score” value read?
Answer: The value was 4 (inactive).

Question: For `O=C(CSc1nnc(-c2ccccc2)o1)N1CCc2ccccc21`, which “survival and reproduction score” value is on record?
Answer: Its value is 4 (inactive).

Question: `c1coc(-c2nc(-c3cccs3)no2)c1` was tested. Which “survival and reproduction score” value did it give?
Answer: Its value is 0 (active).

Question: How did the “survival and reproduction score” value turn out when `CCOc1cc(-c2noc(-c3ccncc3)n2)ccc1OC` was run?
Answer: The value was 4 (inactive).

Question: With `CC(C)C(=O)Nc1ccccc1-c1nc(-c2ccccc2)no1` as the molecule, how does the “survival and reproduction score” value read?
Answer: The value was 4 (inactive).

Question: For `O=C(CSc1nnc(-c2cc3ccccc3o2)o1)NC1CC1`, which “survival and reproduction score” value is on record?
Answer: Its value is 4 (inactive).

Question: With `Clc1ccc(SCc2nc(-c3cccnc3)no2)cc1` as the molecule, how does the “survival and reproduction score” value read?
Answer: The value was 2.5 (inactive).

Question: Which “survival and reproduction score” value does the source give for `COc1ccc(C(=O)CSc2nnc(-c3ccccc3)o2)cc1` here?
Answer: The value was 4 (inactive).

Question: `CC1CC(C)CN(C(=O)CSc2nnc(-c3cccc(Cl)c3)o2)C1` (centres undefined) was tested. Which “survival and reproduction score” value did it give?
Answer: Its value is 4 (inactive).

Question: Which “survival and reproduction score” value does the source give for `COc1cccc(-c2noc(COc3ccc(C(C)C)cc3)n2)c1` here?
Answer: Its value is 4 (inactive).

Question: For `Brc1ccccc1-c1nc(-c2ccc3c(c2)OCO3)no1`, which “survival and reproduction score” value is on record?
Answer: Its value is 4 (inactive).

Question: `COc1cccc(NC(=O)CSc2nnc(-c3ccc(Br)cc3)o2)c1` was tested. Which “survival and reproduction score” value did it give?
Answer: The value was 4 (inactive).

Question: `Cc1ccc(-c2nc(-c3ccccc3)no2)cc1Cl` was tested. Which “survival and reproduction score” value did it give?
Answer: The value was 3 (inactive).

Question: With `Cc1cccc(-c2noc(C3CCCCC3)n2)c1` as the molecule, how does the “survival and reproduction score” value read?
Answer: The value was 3.5 (inactive).

Question: Which “survival and reproduction score” value does the source give for `Cc1cc(C)cc(OCc2nc(-c3ccccc3Cl)no2)c1` here?
Answer: Its value is 4 (inactive).

Question: Which “survival and reproduction score” value does the source give for `Cn1c(SCc2ccc(Cl)cc2)nnc1-c1ccco1` here?
Answer: Its value is 4 (inactive).

Question: How did the “survival and reproduction score” value turn out when `O=C(CSc1nnc(-c2ccccc2)o1)Nc1cccc(C(F)(F)F)c1` was run?
Answer: Its value is 4 (inactive).

Question: Which “survival and reproduction score” value does the source give for `Cc1csc(NC(=O)CSc2nnc(-c3cccc(Cl)c3)o2)n1` here?
Answer: The value was 4 (inactive).

Question: `COc1cccc(OCc2nc(-c3cccc(Br)c3)no2)c1` was tested. Which “survival and reproduction score” value did it give?
Answer: Its value is 4 (inactive).

Question: `COc1cccc(-c2noc(COc3ccc4ccccc4c3)n2)c1` was tested. Which “survival and reproduction score” value did it give?
Answer: The value was 4 (inactive).

Question: With `Cc1ccccc1CSc1nnc(-c2ccco2)n1C` as the molecule, how does the “survival and reproduction score” value read?
Answer: The value was 2 (inactive).

Question: How did the “survival and reproduction score” value turn out when `Clc1cccc(OCc2nc(-c3cccs3)no2)c1` was run?
Answer: Its value is 0 (active).

Question: For `COc1cccc(-c2noc(COc3cccc(C)c3)n2)c1`, which “survival and reproduction score” value is on record?
Answer: The value was 4 (inactive).

Question: `Brc1ccc(-c2noc(-c3ccco3)n2)cc1` was tested. Which “survival and reproduction score” value did it give?
Answer: Its value is 0 (active).

Question: For `CCCc1nnc(CSc2nnc(-c3ccc(Cl)cc3)o2)o1`, which “survival and reproduction score” value is on record?
Answer: The value was 1 (active).

Question: Which “survival and reproduction score” value does the source give for `O=C(CSc1nnc(-c2ccco2)o1)Nc1ccccc1F` here?
Answer: The value was 4 (inactive).

Question: Which “survival and reproduction score” value does the source give for `COc1ccc(-c2nnc(SCc3ccccc3)o2)cc1` here?
Answer: Its value is 4 (inactive).

Question: Which “survival and reproduction score” value does the source give for `Brc1ccc(-c2nc(-c3ccncc3)no2)cc1` here?
Answer: Its value is 0 (active).

Question: How did the “survival and reproduction score” value turn out when `COc1ccccc1NC(=O)CSc1nnc(-c2ccc(Cl)cc2)o1` was run?
Answer: The value was 4 (inactive).

Question: Which “survival and reproduction score” value does the source give for `COc1ccc(-c2noc(CSc3nc4cc(C)ccc4[nH]3)n2)cc1` here?
Answer: Its value is 4 (inactive).

Question: How did the “survival and reproduction score” value turn out when `COc1ccccc1OCc1nc(-c2cccc(C)c2)no1` was run?
Answer: The value was 4 (inactive).

Question: Which “survival and reproduction score” value does the source give for `Cc1cc(C)c(OCc2nc(-c3ccncc3)no2)c(C)c1` here?
Answer: Its value is 4 (inactive).

Question: How did the “survival and reproduction score” value turn out when `Fc1ccc(-c2nc(-c3ccc(Br)cc3)no2)cc1` was run?
Answer: Its value is 3 (inactive).

Question: How did the “survival and reproduction score” value turn out when `COc1ccc(OCc2nc(-c3cccc(Br)c3)no2)cc1` was run?
Answer: Its value is 4 (inactive).

Question: For `CCOC(=O)c1c(NC(=O)CSc2nnc(-c3ccc(Cl)cc3)o2)sc(C(C)=O)c1C`, which “survival and reproduction score” value is on record?
Answer: The value was 4 (inactive).

Question: How did the “survival and reproduction score” value turn out when `O=C(Nc1ccccc1-c1nc(-c2cccnc2)no1)c1cccs1` was run?
Answer: Its value is 4 (inactive).

Question: For `CC(C)C(=O)Nc1ccccc1-c1nc(-c2cccnc2)no1`, which “survival and reproduction score” value is on record?
Answer: The value was 0 (active).

Question: How did the “survival and reproduction score” value turn out when `Cc1cc(Cl)ccc1NC(=O)CSc1nnc(-c2ccncc2)o1` was run?
Answer: The value was 4 (inactive).

Reference: the supplement of paper PMC11219838
